The subject of experiment [1] is Zika virus NS2B-NS3 protease (linked construct). Briefly: Primary screen NINDS Rhodamine qHTS for Zika virus inhibitors (AID 1347160). Further: nearly all actives have a fitted effect of over 55% in size. Further: potency means the concentration at half of the fitted maximal effect. The gist of the method: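 Each compound, titrated, sat 15 min with 25 nM linked protease before 1.5 microM Rhodamine110 substrate went in. Fluorescence gain over the next 15 min, in pH 8.0 Tris with Tween 20, gave Hill-fitted curves.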
Background: qHTS replaces the single test concentration by a dilution series.

Experiment [2] can be described thus: UWB1.289 Cancer Cell Toxicity qHTS against the NCATS CANVASS Library (AID 1347347). Further: nearly all actives have a fitted effect of over 60% in size. Further: potency means the concentration at half of the fitted maximal effect. The gist of the method: (§1)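 ATP content after 72 h treatment, detected by CellTiter-Glo luminescence (15min room-temperature development), reflects cell viability. Wells contained 1000 cells and received compounds at 11 concentrations.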
A short description of experiment [3]: OV-SAHO Cancer Cell Toxicity qHTS against the NCATS CANVASS Library (AID 1347348). Further: series mostly up to about 38 µM; nearly all actives have a fitted effect of over 55% in size. The gist of the method: as §1
Experiment [4] can be described thus: Panc-1005 Cancer Cell Toxicity qHTS against the NCATS CANVASS Library (AID 1347349). Further: nearly all actives have a fitted effect of over 60% in size. Further: potency means the concentration at half of the fitted maximal effect. The gist of the method: as §1
The nature of experiment [5]: A2780 Cisplatin Sensitive Ovarian Cancer Cell Toxicity qHTS against the NCATS CANVASS Library (AID 1347353). Further: nearly all actives have a fitted effect of over 60% in size. Further: potency means the concentration at half of the fitted maximal effect. Summed up: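 Quantitative HTS format: eleven compound concentrations applied to pre-seeded cells, 72 h incubation at 37 °C, then ATP detection by luminescence.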
Experiment [6] is described as follows: UWB1.289-WTBRCA1 Cancer Cell Toxicity qHTS against the NCATS CANVASS Library (AID 1347354). Further: potency means the concentration at half of the fitted maximal effect. Summed up: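 Using an ATP-based luminescent reagent after three days of treatment, toxicity is scored across an eleven-concentration range in wells holding 1000 cells each.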
Experiment [7] is described as follows: HEK293 18hr Apoptosis Induction qHTS against the NCATS CANVASS Library (AID 1347357). Summed up:
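HEK293 cells (500/well, DMEM + 10% FBS) treated with an 11-point series for 18 h at 37 degrees C. Caspase-3/7 activity read by Caspase-Glo luminescence after 15 min at room temperature.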

In experiment [8] the test system is NAD(P)H diaphorase (Clostridium kluyveri). Nature of the experiment: Diaphorse counterscreen qHTS: Assay Interference Panel against the NCATS CANVASS Library (AID 1347362). The gist of the method:
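Clostridium kluyveri diaphorase in PBS + 0.01% Tween-20 preincubated 15 min with compounds. Resazurin and NADH then added for 5 min at room temperature in the dark; resorufin fluorescence read (ex 525, em 598).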
In general terms: The purpose of a counterscreen is to sort out artefacts and off-target activity.

The nature of experiment [9]: KB-8-5-11 Cancer Cell Toxicity qHTS against the NCATS CANVASS Library (AID 1347364). Further: nearly all actives have a fitted effect of over 75% in size. Further: potency means the concentration at half of the fitted maximal effect. The gist of the method: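 Luminescent ATP signal (CellTiter-Glo, 10 min at room temperature) measured cell survival of KB-8-5-11 after 72 hr compound treatment. For confirmation, the cells were also grown with 1uM tariquidar.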
Experiment [10] can be described thus: SDT Cancer Cell Toxicity qHTS against the NCATS CANVASS Library (AID 1347365).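 Further: SDT canine glioma cells 500 per well in 1536 well plates; series mostly up to about 46 µM; nearly all actives have a fitted effect of over 60% in size.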 The gist of the method: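 Canine SDT glioma cell toxicity was scored by ATP-dependent luminescence after a 72 hr incubation with an 11-point compound series.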
Experiment [11] in a line: G06 Cancer Cell Toxicity qHTS against the NCATS CANVASS Library (AID 1347368). Further: nearly all actives have a fitted effect of over 60% in size. Further: potency means the concentration at half of the fitted maximal effect. The gist of the method:
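Quantitative HTS in G06 cells (dog glioma): 72 hr treatment, 11 concentrations, then ATP-based luminescent viability readout; bortezomib 0.1 nM–4.6 uM final as reference.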

Experiment [12] in a line: qHTS for ATAD5 Antagonist screened against the NCATS CANVASS Library (AID 1347370).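 Further: HEK293T cells carrying an ATAD5 luciferase reporter co-treated with 10 µM 5-fluorouridine; series mostly up to about 46 µM; nearly all actives have a fitted effect of over 65% in size.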 Summed up:
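HEK293T-ATAD5 luc reporter, 2000 cells/well; 5hr attach; cpd + 10 uM 5-FUrd; 16hr 37C, 5% CO2. Readouts: CellTiter-Fluor fluorescence (1hr), then Amplite luciferase luminescence (30min RT).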

Experiment [13] in a line: qHTS for Hypoxia signaling pathway (HIF-1) antagonists against the NCATS CANVASS Library (AID 1347374). The gist of the method: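 Beta-lactamase reporter under HRE control in ME-180 cells; CoCl2 stimulus (60 uM solution as added), compounds 11-pt qHTS, 17 h 37C. CCF4 dye 2 h RT, 460/530 nm emission. CellTiter-Glo viability in same wells.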
Experiment [14] can be described thus: qHTS for Hypoxia signaling pathway (HIF-1) agonists against the NCATS CANVASS Library (AID 1347375). Summed up: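 An HRE-beta-lactamase ME-180 line is exposed for 17 h to an 11-point compound series, then read by CCF4-AM FRET. Cytotoxicity is measured in parallel in the same wells with CellTiter-Glo, and autofluorescence is checked separately.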
Experiment [15] in a line: Cytotoxicity qHTS for assessment of Hepg2 cells membrane integrity screened against the NCATS CANVASS Library (AID 1347387). Summed up:
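Membrane damage in HepG2 monolayers was estimated from released LDH, measured with CytoTox-ONE (ex 560/em 590 nm), after 5 hr treatment across 0.59 nM - 46 uM final.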

Experiment [16] in a line: qHTS for activators of Nrf2/ARE signaling pathway screened against the NCATS CANVASS Library (AID 1347391). Further: nearly all actives have a fitted effect of over 60% in size. The gist of the method: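 Activation of Nrf2/ARE was scored in ARE-bla HepG2 cells after 16 h compound exposure using CCF4 beta-lactamase fluorescence ratio readings.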
Experiment [17] is described as follows: Vero-766 cells viability qHTS against the NCATS CANVASS Library: Counterscreen for Zika virus inhibition assay (AID 1347394). Further: nearly all actives have a fitted effect of over 60% in size. Further: potency means the concentration at half of the fitted maximal effect. The gist of the method:
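Vero 766 cells (1000/well), without Zika virus, were exposed to compounds for 72 h at 37C. Viability was measured by CellTiter Glo luminescence. Media-only wells served as 100% inhibition.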

Experiment [18] is described as follows: qHTS for inhibitors of Wild type Zika virus screened against the NCATS CANVASS Library (AID 1347396).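 Further: ATP luminescence of surviving cells so rescue from viral cell killing; series mostly up to about 46 µM.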 Summed up: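 Vero 766 (African green monkey) cells, 1000 per well, attached overnight, then compounds were added in an 11-point series before wild-type Zika virus infection. After 72 h at 37C, cell viability was read as CellTiter Glo luminescence.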
A short description of experiment [19]: Redox Reaction Profiling qHTS: Assay Interference Panel against the NCATS CANVASS Library (AID 1347401). Summed up: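 Fluorescence read-out (525 nm excitation, 598 nm emission) at time zero and after 15 min in the dark tracked resorufin formation. Mix: 5 uM resazurin, 200 uM DTT, HEPES pH 7.3 buffer with NaCl.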
A short description of experiment [20]: qHTS for activators of dead-cell proteases activity screened against the NCATS CANVASS Library (AID 1347392).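 Further: luminescence from protease leaking out of membrane-damaged cells cleaving impermeant substrate; rising signal means more cytotoxicity.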 Summed up:
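HepG2, 2000 cells/well, 18 h attach; cpd 11-pt, 5 h 37C 5% CO2; CytoTox-Glo (AAF-aminoluciferin) 15 min RT; luminescence read.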

Records with an inconclusive call do not appear. Values without a mark were called inactive. Active and inactive are the calls of the source. The call rests on the fitted dose curve; in most records, active means well fitted curve in the direction sought with a large enough effect; inconclusive means small, poorly fitted or top-dose-only effect, or another doubt; inactive means no such curve, though single readings can be large; an effect the other way counts as inactive or inconclusive. Numbered stars: 1 amine (or outer) side, 2 acyl side, 3 side chain; on linkers, the order of the positions; unused ones are H or OH. Square brackets hold non-standard residues; d marks the D form. Peptide text beside a SMILES is read from it. ξ: configuration not given here. X4 = O=C(C1CC2(c3ccc(O)cc3)c3ccccc3NC2N1[*:1])[*:2]; ξW = NC(Cc1c[nH]c2ccccc12)C(=O)O; ξY = NC(Cc1ccc(O)cc1)C(=O)O

With `CC(=O)O[C@H]1CC[C@@]2(C)C(CC[C@]3(C)C2CC=C2C4CC(C)(C)CC[C@]4(C)CC[C@]23C)C1(C)C` (stereo partly specified), the Potency result in experiment [1], in [2], in experiment [3], in experiment [4], in experiment [5] and in experiment [6] was “inactive” throughout. Further, the Potency result in experiment [7], in [8], in experiment [9], in [10], in [11] and in experiment [12] was “inactive” throughout. Moreover, the Potency result in [13], in experiment [14], in experiment [16], in [17], in [18] and in experiment [19] was “inactive” throughout. In addition, the call in [15] was inactive.

Regarding `CC(C)=CCC[C@@H](C)[C@@H]1CC[C@@]2(C)C[C@H]3C(C)=CC(=O)[C@@H]3/C(C=O)=C\C[C@H]12`, the Potency in experiment [1] is 44 µM (active); in experiment [2], 6.66 µM (active); in [4], 7.49 µM (active); in [5] it was 3.72 µM (active); in [6] it was 10.6 µM (active); in [9], 10.5 µM (active). For the same compound, the Potency in [11] is 16.6 µM (active); in experiment [17], 20.9 µM (active). Also, the Potency entry in [8] and in experiment [16] was “inactive” each time. Moreover, the call in experiment [15] was inactive.

Consider `CC[C@H](C)[C@H](NC(=O)C(Cc1ccc(O)cc1)NC(=O)C(Cc1c[nH]c2ccccc12)NC(=O)[C@H](C)N)C(=O)N1C(C(=O)NC(Cc2ccc(O)cc2)C(=O)O)CC2(c3ccc(O)cc3)c3ccccc3NC12` (stereo partly specified) (H-A[ξW][ξY]I[X4][ξY]-OH), for which, in experiment [1], the Potency was 9.84 µM (active). The Potency result in experiment [2], in [3], in [4], in [5], in experiment [6] and in [7] was “inactive” throughout. For the same compound, the Potency entry in experiment [8], in [9], in experiment [10], in experiment [11], in experiment [12] and in experiment [13] was “inactive” in each case. For the same compound, the Potency result in experiment [14], in [16], in experiment [20], in experiment [17] and in [18] was “inactive” each time. The outcome in [15] was inactive.

Consider `O=Cc1ccc2n1C[C@@]1(C[C@H](O)[C@@H](CO)O1)OC2`, for which the Potency entry in experiment [1], in experiment [2], in [4], in experiment [5], in [6] and in experiment [8] was “inactive” each time. The Potency result in experiment [9], in [10], in experiment [11], in [12], in experiment [13] and in experiment [14] was “inactive” each time. The Potency result in experiment [16], in [20], in experiment [17], in experiment [18] and in [19] was “inactive” in each case. For the same compound, the result in experiment [15] was inactive.

Take `OCc1ccc2ocnc2c1`: the Potency entry in experiment [1], in experiment [2], in [3], in experiment [4], in experiment [5] and in experiment [6] was “inactive” each time. In addition, the Potency entry in experiment [7], in [8], in experiment [9], in [10], in experiment [11] and in [12] was “inactive” each time. The Potency entry in [13], in experiment [14], in experiment [16], in experiment [20], in [18] and in [19] was “inactive” each time. For the same compound, in [15], the call was inactive.

(Values after PubChem BioAssay (NCATS).)
